Assay results taken from PubChem BioAssay.
Potency and affinity values are given separately. Calls of active or inactive are those of the source. No cut-off is given here; in the data, nearly all actives have IC50 up to about 0.91 µM.

What follows are compounds tested against Calcium-dependent protein kinase 4 (Plasmodium falciparum (isolate 3D7)) (UniProt Q8IBS5) (assay: PfCDPK4 kinase inhibitors, biochemical, TCAMS library (AID 1159588)). Settings: recombinant PfCDPK4, Kinase-Glo ATP depletion luminescence.
Calcium-dependent protein kinase 4 (Plasmodium falciparum (isolate 3D7)), sequence (Q8IBS5 whole entry, looked up): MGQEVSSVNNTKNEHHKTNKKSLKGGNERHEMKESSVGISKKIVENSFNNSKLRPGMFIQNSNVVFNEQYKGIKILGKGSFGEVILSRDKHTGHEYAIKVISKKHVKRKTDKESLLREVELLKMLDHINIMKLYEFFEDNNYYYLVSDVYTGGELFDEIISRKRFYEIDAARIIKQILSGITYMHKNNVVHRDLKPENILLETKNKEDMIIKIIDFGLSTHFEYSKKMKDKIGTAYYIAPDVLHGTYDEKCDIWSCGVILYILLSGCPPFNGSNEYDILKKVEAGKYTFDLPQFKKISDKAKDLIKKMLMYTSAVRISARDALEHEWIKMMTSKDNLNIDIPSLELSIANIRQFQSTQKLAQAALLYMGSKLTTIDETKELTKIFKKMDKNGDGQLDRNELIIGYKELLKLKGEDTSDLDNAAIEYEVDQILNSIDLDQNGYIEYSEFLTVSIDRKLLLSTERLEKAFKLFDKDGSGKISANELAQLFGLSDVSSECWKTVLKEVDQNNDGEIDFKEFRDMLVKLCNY

outcome, inactive:
O=C(/C=C/c1ccc(Cl)c(Cl)c1)N1CCC(CCCN2CCC(c3c[nH]c4ccc(O)cc34)CC2)CC1, C=CCOC(=O)N1CCC(CNCc2cccc(-c3ccc(-c4nc5c(C)cccc5[nH]4)cc3)c2)C1 (centres undefined), CO/C(=C\C=C\c1cc2cc(Cl)c(Cl)cc2[nH]1)C(=O)NC1C[C@H]2CCC[C@@H](C1)N2C (some centres undefined), Nc1ncc(-c2ccccc2)cc1-c1nc2cc(Cl)c(F)cc2[nH]1, Cc1cccc2[nH]c(-c3ccc(-c4ccc(CN5CC(C)OC(C)C5)cc4)cc3)nc12 (centres undefined), CCCCCc1cnc2nc(N)nc(N)c2c1, Nc1cccc(CNCc2cccc(-c3ccc(-c4nc5ccccc5[nH]4)cc3)c2)c1, CCCC(CCC)n1ccc2c3c(N)nc(N)nc3ccc21, COc1cccc(OC)c1C(=O)N1CCC2(CC1)C(=O)N(CC(=O)NC1CCCCC1)CN2c1ccccc1, Cc1cc(N[C@@H](Cc2ccccc2)C(=O)NCc2cccs2)nc(NCCc2ccccn2)n1, OCC1CCN(Cc2ccc(-c3ccc(-c4nc5ccccc5[nH]4)cc3)cc2)CC1, COc1cc(C(=O)N2COCC(CCCN3CCC(N4CCCC4)CC3)(c3ccc(Cl)c(Cl)c3)C2)cc(OC)c1OC (centres undefined), COc1ccc2c(CCNc3nc(SC)ncc3C(=O)NCCc3ccc(F)cc3)c[nH]c2c1, CCn1c(C2CCN(CCC3CCN(C(=O)/C=C/c4ccc(Cl)c(Cl)c4)CC3)CC2)nc2ccccc21, CCN(CC)CCN(Cc1ccc(-c2ccc(C(F)(F)F)cc2)cc1)C(=O)Cn1c(/C=C/c2ccco2)nc(=O)c2ccccc21, CC(=O)Nc1ccc(CN2CCCN(c3cc(NC(=O)c4cccc(C)c4)ccn3)CC2)cc1, O=C(NC1CC1)c1ccc(N2CCCC(COc3ccc4c(c3)CCCC4)C2)nc1 (centres undefined), CC(C)(C)c1ccccc1OCCCON1C(N)=NC(N)=NC1(C)C, O=C(Nc1ccccc1)Nc1cccc(-c2cccc(-c3nc4ccc(F)cc4[nH]3)c2)c1, CC(C)c1ccc(NC(=O)c2ccc(C(=O)NC3CCN(Cc4ccsc4)C3)cc2)cc1 (centres undefined), O=C(Nc1ccc(C(F)(F)F)cc1)NC1CCN(c2ccnc3ccccc23)C1 (centres undefined), C=CCOc1ccc(CNC2CCN(Cc3ccccc3)CC2)cc1Br, COc1cccc(CN2CCCN(Cc3cccc(NC(=O)c4ccc(Cl)c(Cl)c4)c3)CC2)c1, Cc1cc2ccc(/C=C/C(=O)NC3CCC(CCN4CCc5ccc(C#N)cc5CC4)CC3)cc2[nH]1 (centres undefined), CCC1N=C(N)N=C(N)N1OCCCOc1c(Cl)cc(Cl)cc1Cl (centres undefined), NC(N)=NN=Cc1ccc2c(c1)Cc1ccccc1-2, Cc1ccc(S(=O)(=O)N(CCCNCc2cccc(O)c2)c2ccccc2)cc1, COc1cc(F)c2ncc(C#N)c(CCN3CCC(NCc4ccc5c(c4)OCCO5)CC3)c2c1, Nc1nc(N)c2c(Cl)c(N(Cc3ccccc3)Cc3ccccc3)ccc2n1, CCCN(CC1CC1)c1nc(C)nc2c(-c3ccccc3)cc(C)cc12, COc1ccc(-c2nc3c(N)nc(N)nc3nc2C(C)C)cc1, O=C(/C=C/c1ccc(C(F)(F)F)cc1)NCCCCCN1CCN(C(=O)Nc2ccc(Cl)cc2)CC1, Oc1ccc(Nc2nc(N3CCCC3)c3ccccc3n2)cc1, CCc1sc(CN(CCCNc2cc(=O)c3ccccc3[nH]2)Cc2sc(CC)c(Br)c2-c2ccsc2)c(-c2ccsc2)c1Br, COc1ccc(C(=O)N[C@@H](CC(C)C)C(=O)NC2CC[C@@H](C)N(C(=O)Nc3ccc(Cl)cc3)CC2=O)cc1OCCN1CCOCC1 (some centres undefined), C[C@@H]1CN(c2ccnc3ccc(Sc4ccc(Oc5ccccc5)cc4)cc23)C[C@H](C)N1, O=C(Nc1ccc2c(c1)CCNCC2)Nc1ccc2ccccc2c1, O=C1CC(C(=O)Nc2cccc(-c3cccc(-c4nc5ccccc5[nH]4)c3)c2)c2ccccc2N1 (centres undefined), CC(=O)c1cccc2[nH]c(C(=O)NC3CCC(CCN4CCc5ccc(C#N)cc5C4)CC3)cc12 (centres undefined)
